Out of some 39,000 compounds screened, about 1,500 (3.8%) were called active. The list comes from a sample in which actives are over-represented; it also holds similar structures and randomly drawn compounds.
What follows are compounds tested on HSkMC (human skeletal muscle cells) (assay: cytotoxicity call (relative viability < 0.9)). Conditions: 10 µM.

Structure (SMILES)	cytotoxicity call
COc1ccc2c3c(n(c2c1)C)[C@@H](CO)N(C[C@]13CCN(CC1)C(=O)c1ccccc1)C(=O)Nc1ccccc1F	inactive
C[C@@H]1CN([C@H](C)CO)C(=O)Cc2cc(NC(=O)C3CCCCC3)ccc2O[C@H]1CN(C)Cc1ccc(Cl)c(Cl)c1	inactive
Cc1noc(C)c1S(=O)(=O)Nc1ccc2c(c1)C(=O)N([C@@H](C)CO)C[C@@H](C)[C@H](CN(C)C(=O)NC(C)C)O2	inactive
C[C@H]1CN([C@@H](C)CO)C(=O)c2cc(NC(=O)Nc3ccc4c(c3)OCO4)ccc2O[C@@H]1CN(C)C(=O)Nc1cccc2ccccc12	inactive
O=C(Nc1ccc(C(F)(F)F)cc1)Nc1ccc2c(c1)[C@H]1C[C@H](CC(=O)N3CCc4ccccc4C3)O[C@H](CO)[C@H]1O2	active
COc1oc(C(=O)NC2CCCCC2)c(-c2ccc(Cl)cc2)c1S(=O)(=O)c1ccc2c(c1)OCCO2	inactive
c1cnc2c(SCc3nc4ccccc4s3)cccc2c1	active
COc1ccc(CN(C)C[C@H]2OCCCC[C@H](C)Oc3ccc(NC(=O)Nc4ccc(C(F)(F)F)cc4)cc3C(=O)N([C@H](C)CO)C[C@H]2C)cc1	active
CO[C@H]1CN(C)C(=O)c2cc(NS(C)(=O)=O)ccc2OC[C@@H](C)N(C(=O)c2ccc3c(c2)OCO3)C[C@@H]1C	inactive
C[C@H]1CN([C@@H](C)CO)C(=O)c2cc(-c3cccc(C#N)c3)cnc2O[C@@H]1CN(C)C(=O)c1cnccn1	inactive
CCn1nnc2c1CCN(S(=O)(=O)c1cn(C)cn1)[C@@H]2COC	inactive
Cc1ccc(S(=O)(=O)Nc2ccc3c(c2)C(=O)N([C@@H](C)CO)C[C@H](C)[C@@H](CN(C)C(=O)Nc2c(C)noc2C)OCCCC[C@@H](C)O3)cc1	inactive
CC1NC(=O)C2CCCN2C(=O)C(CC(N)=O)NC(=O)C2CSSCC(N)C(=O)NC3CSSCC(NC1=O)C(=O)NC(C(C)O)C(=O)NCC(=O)NC(C(=O)NC(Cc1ccc(O)cc1)C(=O)O)CSSCC(NC(=O)C(Cc1ccc(O)cc1)NC(=O)C(CCC(=O)O)NC3=O)C(=O)N2 (stereo not drawn)	inactive
CCc1nc(C(N)=O)c(Nc2ccc(N3CCC(N4CCN(C)CC4)CC3)c(OC)c2)nc1NC1CCOCC1	inactive
C[C@H]1CN([C@@H](C)CO)C(=O)Cc2cc(NC(=O)Cc3ccccc3)ccc2O[C@@H]1CN(C)Cc1ccc(Cl)c(Cl)c1	inactive
COc1ccc(S(=O)(=O)Nc2ccc3c(c2)C(=O)N([C@H](C)CO)C[C@@H](C)[C@@H](CN(C)Cc2ccncc2)O3)cc1	inactive
C[C@H]1C(=O)C(=O)[C@@H]2O[C@@H]2C1=O	inactive
COC1(NC(=O)C(C(=O)[O-])c2ccc(O)cc2)C(=O)N2C(C(=O)[O-])=C(CSc3nnnn3C)COC21.[Na+].[Na+] (stereo not drawn)	inactive
CCCCCCCCCCCCCCCCCCCC(=O)N[C@H]1CC[C@@]2(C)[C@@H](C1)C[C@@H](O)[C@@H]1[C@@H]2C[C@H](O)[C@]2(C)[C@@H]([C@H](C)CCC(=O)O)CC[C@@H]12	active
C[C@@H](NC(=O)C[C@H]1CC[C@@H](NC(=O)CN2CCOCC2)[C@H](CO)O1)c1ccccc1	inactive
C[N+](C)(CCOc1ccccc1)Cc1ccccc1.O=C([O-])c1cc2ccccc2cc1O	inactive
Cc1noc(C)c1S(=O)(=O)Nc1ccc2c(c1)C(=O)N([C@H](C)CO)C[C@@H](C)[C@@H](CN(C)CC1CCCCC1)OCCCC[C@@H](C)O2	inactive

Structure (SMILES)	cytotoxicity call
COc1cccc(S(=O)(=O)N(C)C[C@@H]2Oc3ncc(C#CCN(C)C)cc3C(=O)N([C@@H](C)CO)C[C@@H]2C)c1	inactive
COc1cccc(C#Cc2ccc3c(c2)O[C@H](CN(C)S(=O)(=O)c2ccccc2F)[C@@H](C)CN([C@@H](C)CO)S3(=O)=O)c1	inactive
O=C1N(CCS(=O)(=O)c2ccccc2)Cc2ccccc2C[C@@]12COC(c1ccc(OCCCO)cc1)=N2	active
C[C@@H]1CN([C@@H](C)CO)C(=O)c2cc(NS(=O)(=O)c3cn(C)cn3)ccc2O[C@@H](C)CCCCO[C@H]1CN(C)C(=O)Nc1cccc2ccccc12	active
O=C(C[C@@H]1C[C@@H]2c3cc(NC(=O)Nc4ccc(C(F)(F)F)cc4)ccc3O[C@@H]2[C@@H](CO)O1)NCCc1ccccc1	inactive
C[C@H](CCC(=O)NCC(=O)NCCS(=O)(=O)O)[C@H]1CC[C@H]2[C@@H]3[C@H](O)C[C@@H]4C[C@H](O)CC[C@]4(C)[C@H]3C[C@H](O)[C@]12C	inactive
C[C@@H]1CCCCO[C@H](CN(C)CC2CCCCC2)[C@@H](C)CN([C@@H](C)CO)C(=O)c2cc(NS(=O)(=O)c3cccs3)ccc2O1	inactive
CCCCCCCCNC[C@@H](O)[C@H](O)[C@@H](O)[C@@H](O)CO	inactive
CN(C)CCCNC(=O)C[C@@H]1C=C[C@@H](NC(=O)Cc2cccnc2)[C@@H](CO)O1	inactive
C[C@@H]1CCCCO[C@H](CN(C)C(=O)Nc2cccc3ccccc23)[C@H](C)CN([C@@H](C)CO)C(=O)c2cc(NC(=O)C3CCCCC3)ccc2O1	inactive
C[C@@H]1CN([C@@H](C)CO)S(=O)(=O)c2ccc(C#CCN(C)C)cc2O[C@@H]1CN(C)C(=O)CN(C)C	inactive
O=C(C[C@H]1CC[C@@H](NC(=O)Cc2ccccn2)[C@H](CO)O1)NCCCN1CCOCC1	inactive
C[C@@H]1CN([C@@H](C)CO)C(=O)Cc2cc(NC(=O)Nc3ccc(C(F)(F)F)cc3)ccc2O[C@H]1CN(C)S(C)(=O)=O	inactive
NC(=O)c1nc2c(s1)CCNCC2	inactive
Cc1ccc(S(=O)(=O)Nc2cccc3c2O[C@@H](CN(C)Cc2ccc(Oc4ccccc4)cc2)[C@@H](C)CN([C@@H](C)CO)C3=O)cc1	inactive
C[C@@H]1CN([C@@H](C)CO)S(=O)(=O)c2ccc(C#Cc3ccccc3)cc2O[C@H]1CN(C)C(=O)Cc1ccccn1	inactive
C[C@H](CO)N1C[C@H](C)[C@H](CN(C)CC2CCCCC2)Oc2ccc(NC(=O)Nc3ccc(C(F)(F)F)cc3)cc2C1=O	active
O=C1CN(C(=O)c2ccccc2)C(=S)N1	inactive
C[C@@H]1CCCCO[C@H](CN(C)Cc2ccc3c(c2)OCO3)[C@H](C)CN([C@H](C)CO)C(=O)c2cc(NC(=O)Nc3cccc4ccccc34)ccc2O1	active
COc1ccc(NC(=O)N(C)C[C@H]2OCCCC[C@@H](C)Oc3ccc(NC(=O)NC(C)C)cc3C(=O)N([C@H](C)CO)C[C@H]2C)cc1	inactive
O=C1[C@H]2C=NN[C@@H]2C(=O)N1Cc1ccccc1	inactive

Reference: the antibiotic and cytotoxicity screens of Wong et al. (2023)
